Twelve molecules from the supplement of paper PMC10105736 can be followed below.

± gives the standard deviation of the averaged measurements.

Holding throughout (test): MAPPIT interaction score (arbitrary units); higher = stronger binary interaction signal, active = hit call of the paper
The target in experiment [1] is Eato. As to conditions: MAPPIT configuration: N-N; pair source set: Lit-BS-16;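 active = MAPPIT score above the 99th percentile of random reference set scores in the same batch; inactive = at or below it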.
Experiment [2] addresses eIF3m. As to conditions: pair source set: Lit-BM-16.
Experiment [3] has as its target pnr. To be noted: MAPPIT configuration: N-N; pair source set: DPIM.
Experiment [4] addresses Fkbp39. To be noted: pair source set: Lit-BM-16.
The target of experiment [5] is Eglp4. To be noted: MAPPIT configuration: N-C; pair source set: screen_3.
Experiment [6] deals with Faf2. To be noted: MAPPIT configuration: N-C; pair source set: screen_4.
Experiment [7] has as its target RIC-3. As to conditions: MAPPIT configuration: N-C; pair source set: screen_4.
Experiment [8] concerns the target Elal. To be noted: MAPPIT configuration: N-N; pair source set: Finley_Y2H.
Experiment [9] has as its target E(spl)m4-BFM. As to conditions: MAPPIT configuration: N-C; pair source set: RRS.
In experiment [10] the target is Fatp3. As to conditions: MAPPIT configuration: N-N; pair source set: Curagen_low_conf.
Experiment [11] addresses Fkbp12. As to conditions: MAPPIT configuration: N-N; pair source set: DPIM.
The target of experiment [12] is E(z). To be noted: pair source set: Lit-BM-16.
Experiment [13] addresses EMC2B. To be noted: MAPPIT configuration: N-C; pair source set: Lit-BM-16.
Experiment [14] addresses EndoB. To be noted: MAPPIT configuration: N-N; pair source set: screen_2.
The target in experiment [15] is Fer1HCH. To be noted: MAPPIT configuration: N-N; pair source set: Curagen_low_conf.
Experiment [16] addresses mino. As to conditions: MAPPIT configuration: N-N; pair source set: Lit-BS-16.
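Note: HEK293T cells with Epo stimulation, STAT-responsive firefly luciferase reporter, fold induction versus unstimulated cells divided by the larger fold induction of two negative controls lacking either bait or prey.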

B1: eIF3f1 (protein)
chain: MSALNLTVRVHPVVLFQVVDAFERRNADSHRVIGTLLGSVDKGVVEVTNCFCVPHKEHDDQVEAELSYALDMYDLNRKVNSNESVVGWWATGNDVTNHSSVIHEYYARECNNPVHLTVDTSLQGGRMGLRAYVCIQLGVPGGKSGCMFTPIPVELTSYEPETFGLKLLQKTVGVSPAHRPKTVPPMLDLAQISEASTKLQSLLDLILKYVDDVIAHKVTPDNAVGRQLLDLIHSVPHMTHEQFTQMFNANVRNLLLVITLSQLIKTQLQLNEKLTFLPTA
In the case of B1, the MAPPIT interaction score is 0.224 (inactive) in experiment [1], 3.45 (inactive) in [2] (MAPPIT configuration: N-C), 5.78 (active) in experiment [2] (MAPPIT configuration: N-N) and -0.504 (inactive) in experiment [3].

B2: Fkbp39 (protein)
chain: MSMFWGLNMKPERKYSQTIIKSFHISGVALDKGQEAKLYLAAEKQEYIVATVTKAIPQVALDLNFSKGDRIMFYTAGDASVSLLGYLHDIDSEDDEDDDQMTIENLLNSKAIKNSKKSEDDEDENESGEEDEEDTDDDSQIIEEYESFLENGEEEDDDDVDEDNEESGEEDEQDSDDSEAEEEQPKAKVAKLSPGASAKKSGKEQNGVAKKEEAKQQQKKKEKPEAKKEQPKAKEPAKQQPASKDPRTITGGVKIVDQVVGKGEEAKQGKRVSVYYIGRLQSNNKTFDSLLKGKPFKFALGGGEVIKGWDVGVAGMKVGGKRVITCPPHMAYGARGAPPKIGPNSTLVFEVELKAVH
For B2, the MAPPIT interaction score is 3.82 (active) in experiment [4] (MAPPIT configuration: N-C) and 2.59 ± 0.55 in [4] (MAPPIT configuration: N-N).

B3: Membrin (protein)
chain: MESLYHQTNNVVKDIERDFQRLSQLSAQESLDVENGIQLKITQANANCDRLDVLLYKVPPSQRQSSKLRVDQLKYDLRHLQTSLQTARERRQRRMQEISEREQLLNHRFTANSAQPEETRLQLDYELQHHTQLGNAHRGVDDMIASGSGILESLISQRMTLGGAHKRIQAIGSTLGLSNHTMKLIERRLVEDRRIFIGGVVVTLLIIALIIYFLVL
For B3, the MAPPIT interaction score in experiment [5] was 0.261 (inactive); in experiment [6] it was 2.2 (inactive); in experiment [7], -0.382 (inactive).

B4: mgr (protein)
chain: MTGIMDSVEMPKLPENQKTFAGIPEAVFLEEIDTFMSQPENENCEKVLQRLDEQHGKYRFMACNLEARRRKLKSQIPDLERSLEMVNVLRKEDEERETQFLLSDQVFIKTLVPPTKTVYLWLGASVMLEYPLDEAEALLNQNITSAVGNLKSVEHDQDFLRDQITTTEVNMARVYNWGVKKRQAATKTTATTPS
With B4, the MAPPIT interaction score in experiment [8] was 0.515 (inactive).

B5: RFeSP (protein)
chain: MMNAVSRAYVRGGAQVLSTGLKASGVAVNSMANRQAHTDLQVPDFSAYRRESVKDSRRRNDTAEERKAFSYLMVGAGAVGGAYAAKGLVNTFIGSMSASAEVLAMAKIEIKLSDIPEGKSVTFKWRGKPLFIRHRTAAEIETERNVPTSTLRDPEADDQRVIKPEWLVVIGVCTHLGCVPIANAGDWGGYYCPCHGSHYDASGRIRKGPAPLNLEVPTHEFPNEGLLVVG
Regarding B5, in [9], the MAPPIT interaction score was 0.917 (inactive).

B6: cnn (protein)
chain: MNSNRTSSSHNSRNLKILNASFDVPRPPGGGNSPLPSQGRSVRELEEQMSALRKENFNLKLRIYFLEEGQPGARADSSTESLSKQLIDAKIEIATLRKTVDVKMELLKDAARAISHHEELQRKADIDSQAIIDELQEQIHAYQMAESGGQPVENIAKTRKMLRLESEVQRLEEELVNIEARNVAARNELEFMLAERLESLTACEGKIQELAIKNSELVERLEKETASAESSNEAIDSLKVELEACRKENQDLVTSIRTLKHDMKRQVRSMKEAANTMDVQRQSILLLEATIKRKEKSCGSMQKNVLNYEALIAKLNAELETMRQQNVYFRELSENLQQKEVRQLDRGVAIVQPMRMTADAGRFVWQSGTIVAQEPLPLERQSAAATSNVSVSAVRLSSGPPPDQTYPVNGHDRAKYGLLQLFAAKLDWISAVPLALGHLALKIILLAMRLHSCLQNVHIPLRANRDLGAQLADKICELQEAQEKLKERERIHEQACRTIQKLMQKLSSQEKEIKKLNQENEQSANKENDCAKTVISPSSSGRSMSDNEASSQEMSTNLRVRYELKINEQEEKIKQLQTEVKKKTANLQNLVNKELWEKNREVERLTKLLANQQKTLPQISEESAGEADLQQSFTEAEYMRALERNKLLQRKVDVLFQRLADDQQNSAVIGQLRLELQQARTEVETADKWRLECVDVCSVLTNRLEELAGFLNSLLKHKDVLGVLAADRRNAMRKAVDRSLDLSKSLNMTLNITATSLADQSLAQLCNLSEILYTEGDASHKTFNSHEELHAATSMAPTVENLKAENKALKKELEKRRSSEGQRKERRSLPLPSQQFDNQSESEAWSEPDRKVSLARIGLDETSNSLAAPEQAISESESEGRTCATRQDRNRNSERIAQLEEQIAQKDERMLNVQCQMVELDNRYKQEQLRCLDITQQLEQLRAINEALTADLHAIGSHEEERMVELQRQLELKNQQIDQLKLAHSTLTADSQITEMELQALQQQMQEIEQLHADSVETLQSQLQKLKLDAVQQLEEHERLHREALERDWVALTTYQEQAQQLLELQRSLDYHQENEKELKQTLVENELATRALKKQLDESTLQASKAVMERTKAYNDKLQLEKRSEELRLQLEALKEEHQKLLQKRSNSSDVSQSGYTSEEVAVPMGPPSGQATTCKQAAAAVLGQRVNTSSPDLGIESDAGRISSVEVSNAQRAMLKTVEMKTEGSASPKAKSEESTSPDSKSNVATGAATVHDCAKVDLENAELRRKLIRTKRAFEDTYEKLRMANKAKAQVEKDIKNQILKTHNVLRNVRSNMENEL
With B6, the MAPPIT interaction score in experiment [10] is -0.429 (inactive).

B7: sigmar (protein)
chain: MADNVFKSHDIGLRAQKKILSRMATKNIAKTFIDGTTASLLDNLYRLCKMHTGNKAKAEKLIKNIIKIVIKIGVLHRNNQFSDEELQKAELFKRKFQNTQLSIISFYEVDFTFDLPYLQKSIAESQVALKSIVQPHLTEKSLGRIDEVFDFFGEEALLETAFRPDSPYREVMGKIVADINAAMETGDI
In the case of B7, the MAPPIT interaction score in experiment [11] is -0.294 (inactive).

B8: Pcl (protein)
chain: MMNNHFHLQHDHPPQNVAHPFMQQPSTAVPSAPPATYGYLAQPAGQQPQWMTTTYQILPPSVGPATVAKRYYATTGPQTTHPTHPSTIQITNSFAQQSTPPKQQAATSCSPFKANNIRIISTAPSVYSLNKPPQEAHSTYAPVQSYYLPSGGGQTAGQINLLAASGTGKQLQPPPLVPVTNSTSPPSTVVLDRINICINNHYTETPTSLSSSLTTAQQPSPIIPAIQHKAILPLIDSSTADSSSCSSSSVSSSSYSGTATTSAAVVIVDEPDSTTTTPQTPPTTPEAMSSPGKSSPSPPLLATQSLLKGVNSMKPSFKTVEAAPPTPPTPPSPPPPPPAPPVAAPSPAVTYALQEDVFIKCNDGRFYLGTIIDQTSDQYLIRFDDQSEQWCEPDKLRKLGGGSSITAGGGGASTTESTNTSPSGPMCVACKRSDIEDVVEICERCGRGYHRGCTVEIVTGSGIWSCKRCAKPMKMQQPVSHKITKPAGICRQLPYHADKLSWDEKHRVNEEQIYCYCGKPGKFDHNMLQCCKCRNWFHTQCMQNFKKKLLRGDMFFVFCCTVCNNGIEFVRRMQIEWVDVLHIALYNLRKHQHQKYHHLLNDIWPFILEQRHQLPICEKWRTLPETALMERLKQTLKDYSDRFVCGREFKRAPAFYALRHSGPPHIPKVFLEPHEELSDELLEKRFKLMLMPEEPDEGANELPKRVPKDVYEFNTDEDDPVETSEDEIPIKQIIEKAKKQAAQKADKHDELPLKPDLADDNANDGDPGKLPAPIPPLLDANSSRKRKAFRLSKRYDNSRNHCDLSSDENSSSSRGTSSLDLIIPPPVNFLGRNNPFLMATPKKASQGRSISVGTGVGVNGIINSIFKLKGTSKEQPRMVRTIKRRLSAKDITIGPNQEVRRRRTRRLTTAIEVISTTTINPIPSHYLPIYAKDLQPPAPPMGKPTHGRLLRQRPQKQSPSQSRRNSTSSTATSSSSNGIGAPGHSMLDLKQSVNKYFGGAMNRIDAGEPFAIRAKRRMGNGQVQYLVEWGGDTATTAIGLLGN
Turning to B8, the MAPPIT interaction score was 0.709 (inactive) in experiment [12] (MAPPIT configuration: N-C) and 3.05 (active) in [12] (MAPPIT configuration: N-N).

B9: EMC8-9 (protein)
chain: MCDYKVSERAYAKLIFHAAKYPHQAVNGLLLAEKTSKGSQVEIVDAIPLFHQCLYVTPMAEVALMLIDAHAEREGLVIAGYYAAPENFYDNQVDKTPAAKIADKIQENFKNACFVVVDNKLMTLQHDRAAIQVFNCPGDSGARWSKAKFTLSQASDTLEGVSLLLKRGAMRDLVDFDNHLDNPDKNWTNDFLNQPLNDLQKLY
For the molecule B9, the MAPPIT interaction score in [13] was -4.28 (inactive).

B10: RpS20 (protein)
chain: MAAAPKDIEKPHVGDSASVHRIRITLTSRNVRSLENVCRDLINGAKNQNLRVKGPVRMPTKTLRITTRKTPCGEGSKTWDRFQMRIHKRIIDLHSPSEIVKKITSINIEPGVEVEVTIAN
Consider B10, for which the MAPPIT interaction score in experiment [14] was 3.62 (active).

B11: pho (protein)
chain: MAYERFGIILQSEQYDEDIGNTKVNQKMNEGNHYDLHRKNAFDRIIHSESKKGDNVINYNIHENDKIKAADNIFSSKLKMNPNMSYEMNINCFKNIGYGENQETSKVLTNSLSNNDINTEESGVVDKNSPFLTLGTTILNSNGKSRRWEQKLVHIKTMEGEFSVTMWASGISDDEYSGSDQIVGASDLLKGKEEFGIDGFTSQQNKEYQKMESKFTNAQTLEMPHPISSVQIMDHLIKERGNLSQENNISERILSKTTLSFEEPILLPDSSSIELVNETAAMTINNHRTLSNHTGNTGDLHALPSSVPFRIGLHEGQVNDCLSTISQSTHQDNTDSTGCGEMNLSEVTVSYTNDKKIACPHKGCNKHFRDSSAMRKHLHTHGPRVHVCAECGKAFVESSKLKRHQLVHTGEKPFQCTFEGCGKRFSLDFNLRTHVRIHTGDRPFVCPFDACNKKFAQSTNLKSHILTHAKAKRNTSISGKSGCSNAESNSQSEDTSANYVKVELQDSVTENHVPFVVYAD
B11: the MAPPIT interaction score in experiment [12] (MAPPIT configuration: N-C) is 0.498 (inactive); in [12] (MAPPIT configuration: N-N), 0.583 (inactive).

B12: Hn (protein)
chain: MYQRQVSFDKPTRVEDSAYIVEGVDIKEARNTCLLFSPKDSSLSSGALANILAIFKKHDINLVHIESRSSLRVPGYEFFVEADGKSGALGKAIEDVKEQCSYFNIISRDYKDNATAVPWFPRRIRDLDRFANQILSYGSELDADHPGFTDPEYRKRRKYFADIAYNYKHGEPLPHVDYTKEEIETWGIIFRNLTKLYKTHACREYNHVFPLLVDNCGFREDNIPQLEDVSNFLRDCTGFTLRPVAGLLSSRDFLAGLAFRVFHSTQYIRHPSKPMYTPEPDVCHELMGHVPLFADPAFAQFSQEIGLASLGAPDDYIEKLSTIFWFTVEYGVCRQEGELKAYGAGLLSSYGELEYCLTDKPQLKDFEPEVTGVTKYPITQFQPLYYVADSFETAKEKTIKFANSIPRPFGVRYNAYTQSVEVLDSKPQISNLMDNINSEFQILQNAVAKLRV
Turning to B12, the MAPPIT interaction score in experiment [15] was 0.406 (inactive); in experiment [16] it was 0.808 (inactive).
